Data from PubChem BioAssay.
The source made the active and inactive calls.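 Rule for the calls, unless noted: active = normalized viability below 100% at a tested concentration; inactive = the rest.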 Positions of bridges follow the written chain, without caps; N, C: chain ends. Non-standard residues stand in square brackets, D forms with d. Residues, ends and D or L forms follow the SMILES beside them. ξ: configuration not given here. *: point of attachment. Heptanoyl(5-Me) = CCC(C)CCCC(=O)*; ξThr(3R) = C[C@@H](O)C(N)C(=O)O; dDab = NCC[C@@H](N)C(=O)O; Dab = NCC[C@H](N)C(=O)O

What was measured:
[1] = target: NAD(+) hydrolase SARM1 (Homo sapiens) (UniProt Q6SZW1); assay: SARM1 TIR NADase inhibitors, cell lysate, NAD-Glo luminescence (AID 1508614;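 active = compound whose remaining NAD level is above about 45 nM, limit read from the data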;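 note: higher remaining NAD means stronger inhibition of SARM1 NADase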); settings: SAM-TIR HEK293T lysate NADase, at 1 µM, active compounds read high
NAD(+) hydrolase SARM1 (Homo sapiens), sequence (Q6SZW1 whole entry, looked up): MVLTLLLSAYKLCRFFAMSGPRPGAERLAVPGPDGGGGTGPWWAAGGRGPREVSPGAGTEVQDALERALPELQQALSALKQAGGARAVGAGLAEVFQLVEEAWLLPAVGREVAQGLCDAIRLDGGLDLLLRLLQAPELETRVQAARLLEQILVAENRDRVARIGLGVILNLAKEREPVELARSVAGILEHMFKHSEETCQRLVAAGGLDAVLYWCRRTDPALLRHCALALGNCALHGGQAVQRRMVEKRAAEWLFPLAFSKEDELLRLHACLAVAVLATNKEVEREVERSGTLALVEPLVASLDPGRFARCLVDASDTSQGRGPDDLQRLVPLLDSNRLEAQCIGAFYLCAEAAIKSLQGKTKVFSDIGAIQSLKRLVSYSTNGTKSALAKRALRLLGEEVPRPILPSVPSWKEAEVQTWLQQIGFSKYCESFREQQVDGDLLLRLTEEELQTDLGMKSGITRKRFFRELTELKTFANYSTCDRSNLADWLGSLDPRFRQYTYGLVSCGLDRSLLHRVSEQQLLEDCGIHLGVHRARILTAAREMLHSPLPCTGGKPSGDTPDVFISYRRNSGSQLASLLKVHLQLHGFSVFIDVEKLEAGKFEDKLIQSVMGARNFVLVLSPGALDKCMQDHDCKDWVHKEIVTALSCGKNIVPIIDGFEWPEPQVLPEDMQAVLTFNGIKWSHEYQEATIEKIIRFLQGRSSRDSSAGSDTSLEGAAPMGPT

[2] = ovarian cancer cell viability with rucaparib, profiling panel, oncology-focused library, rucaparib conditional (AID 1508598); settings: patient-derived ovarian cancer cells, CellTiter-Glo viability, 144 h, active compounds read low
[3] = at 0.000305 µM, OCI-C5x cells, with rucaparib 10 µM, 100% = cells with rucaparib alone
[4] = at 0.000305 µM, OCI-C5x cells, without rucaparib
[5] = at 0.000305 µM, OCI-P5x cells, with rucaparib 20 µM, 100% = cells with rucaparib alone
[6] = at 0.000305 µM, OCI-P5x cells, without rucaparib
[7] = at 0.00122 µM, OCI-C5x cells, with rucaparib 10 µM, 100% = cells with rucaparib alone
[8] = at 0.00122 µM, OCI-C5x cells, without rucaparib
[9] = at 0.00122 µM, OCI-P5x cells, with rucaparib 20 µM, 100% = cells with rucaparib alone
[10] = at 0.00122 µM, OCI-P5x cells, without rucaparib
[11] = at 0.00488 µM, OCI-C5x cells, with rucaparib 10 µM, 100% = cells with rucaparib alone
[12] = at 0.00488 µM, OCI-C5x cells, without rucaparib
[13] = at 0.00488 µM, OCI-P5x cells, with rucaparib 20 µM, 100% = cells with rucaparib alone
[14] = at 0.00488 µM, OCI-P5x cells, without rucaparib
[15] = at 0.0195 µM, OCI-C5x cells, with rucaparib 10 µM, 100% = cells with rucaparib alone
[16] = at 0.0195 µM, OCI-C5x cells, without rucaparib
[17] = at 0.0195 µM, OCI-P5x cells, with rucaparib 20 µM, 100% = cells with rucaparib alone
[18] = at 0.0195 µM, OCI-P5x cells, without rucaparib
[19] = at 0.0781 µM, OCI-C5x cells, with rucaparib 10 µM, 100% = cells with rucaparib alone
[20] = at 0.0781 µM, OCI-C5x cells, without rucaparib
[21] = at 0.0781 µM, OCI-P5x cells, with rucaparib 20 µM, 100% = cells with rucaparib alone
[22] = at 0.0781 µM, OCI-P5x cells, without rucaparib
[23] = at 0.313 µM, OCI-C5x cells, with rucaparib 10 µM, 100% = cells with rucaparib alone
[24] = at 0.313 µM, OCI-C5x cells, without rucaparib
[25] = at 0.313 µM, OCI-P5x cells, with rucaparib 20 µM, 100% = cells with rucaparib alone
[26] = at 0.313 µM, OCI-P5x cells, without rucaparib
[27] = at 1.25 µM, OCI-C5x cells, with rucaparib 10 µM, 100% = cells with rucaparib alone
[28] = at 1.25 µM, OCI-C5x cells, without rucaparib
[29] = at 1.25 µM, OCI-P5x cells, with rucaparib 20 µM, 100% = cells with rucaparib alone
[30] = at 1.25 µM, OCI-P5x cells, without rucaparib
[31] = at 5 µM, OCI-C5x cells, with rucaparib 10 µM, 100% = cells with rucaparib alone
[32] = at 5 µM, OCI-C5x cells, without rucaparib
[33] = at 5 µM, OCI-P5x cells, with rucaparib 20 µM, 100% = cells with rucaparib alone
[34] = at 5 µM, OCI-P5x cells, without rucaparib

CCC(C)CCCC(=O)N[C@@H](CCN)C(=O)N[C@H](C(=O)N[C@@H](CCN)C(=O)N[C@H]1CCNC(=O)C([C@@H](C)O)NC(=O)[C@@H](CCN)NC(=O)[C@H](CCN)NC(=O)[C@@H](CC(C)C)NC(=O)[C@@H](CC(C)C)NC(=O)[C@H](CCN)NC1=O)[C@@H](C)O (stereo partly drawn) ({Heptanoyl(5-Me)}-[Dab]T[Dab][Dab][Dab][dL][dL][Dab][dDab][ξThr(3R)]; lactam 4-C)
inactive: remaining NAD [1] 10 nM

Cc1cc2nc3c(=O)[nH]c(=O)nc-3n(C[C@H](O)[C@H](O)[C@H](O)COP(=O)(O)O)c2cc1C
inactive: remaining NAD [1] 10 nM

CC1=C(/C=C/C(C)=C\C=C\C(C)=C/C(=O)O)C(C)(C)CCC1
active: viability [2, 5] 94.7% | viability [2, 6] 87.1% | viability [2, 9] 78.9% | viability [2, 10] 65.9% | viability [2, 13] 81.7% | viability [2, 17] 99% | viability [2, 18] 97.6% | viability [2, 21] 96.7% | viability [2, 22] 97.6% | viability [2, 25] 93.9% | viability [2, 26] 96.4% | viability [2, 29] 92.6% | viability [2, 30] 92.3% | viability [2, 31] 96.2% | viability [2, 33] 84.1% | viability [2, 34] 82.8%
inactive: viability [2, 3] 112% | viability [2, 4] 108% | viability [2, 7] 115% | viability [2, 8] 105% | viability [2, 11] 111% | viability [2, 12] 109% | viability [2, 14] 101% | viability [2, 15] 103% | viability [2, 16] 106% | viability [2, 19] 105% | viability [2, 20] 109% | viability [2, 23] 108% | viability [2, 24] 106% | viability [2, 27] 103% | viability [2, 28] 105% | viability [2, 32] 104%

CC(C)C[C@H](NP(=O)(O)O[C@@H]1O[C@@H](C)[C@H](O)[C@@H](O)[C@H]1O)C(=O)N[C@@H](Cc1c[nH]c2ccccc12)C(=O)O
inactive: viability [2, 3] 124% | viability [2, 4] 113% | viability [2, 5] 105% | viability [2, 7] 127% | viability [2, 8] 113% | viability [2, 10] 103% | viability [2, 11] 127% | viability [2, 12] 116% | viability [2, 13] 104% | viability [2, 15] 122% | viability [2, 16] 106% | viability [2, 17] 101% | viability [2, 19] 121% | viability [2, 20] 107% | viability [2, 23] 124% | viability [2, 24] 103% | viability [2, 27] 132% | viability [2, 28] 117% | viability [2, 31] 123% | viability [2, 32] 104%
active: viability [2, 6] 99.9% | viability [2, 9] 97.2% | viability [2, 14] 96.5% | viability [2, 18] 93.9% | viability [2, 21] 99.3% | viability [2, 22] 96.3% | viability [2, 25] 98.1% | viability [2, 26] 98.7% | viability [2, 29] 94.3% | viability [2, 30] 91.1% | viability [2, 33] 88.8% | viability [2, 34] 92%

CC(C)(C(=O)NCC(F)(F)C(F)(F)F)C(=O)N[C@H]1C(=O)Nc2ccccc2-c2ccccc21
inactive: viability [2, 3] 111% | viability [2, 4] 114% | viability [2, 5] 103% | viability [2, 6] 105% | viability [2, 7] 106% | viability [2, 8] 111% | viability [2, 9] 103% | viability [2, 10] 104% | viability [2, 11] 114% | viability [2, 12] 117% | viability [2, 15] 110% | viability [2, 16] 117% | viability [2, 19] 119% | viability [2, 20] 119% | viability [2, 23] 116% | viability [2, 24] 107% | viability [2, 27] 114% | viability [2, 28] 113% | viability [2, 31] 117% | viability [2, 32] 108%
active: viability [2, 13] 99.5% | viability [2, 14] 94.4% | viability [2, 17] 85.5% | viability [2, 18] 90.2% | viability [2, 21] 92% | viability [2, 22] 91.6% | viability [2, 25] 85.7% | viability [2, 26] 85.2% | viability [2, 29] 82.5% | viability [2, 30] 82% | viability [2, 33] 72% | viability [2, 34] 76.9%

Nc1ncn([C@@H]2O[C@H](CO)[C@@H](O)[C@@H]2O)c(=O)n1
inactive: viability [2, 3] 104% | viability [2, 4] 128% | viability [2, 5] 103% | viability [2, 6] 125% | viability [2, 7] 108% | viability [2, 8] 132% | viability [2, 9] 102% | viability [2, 10] 123% | viability [2, 11] 114% | viability [2, 12] 122% | viability [2, 13] 102% | viability [2, 14] 116% | viability [2, 15] 114% | viability [2, 16] 129% | viability [2, 17] 110% | viability [2, 18] 119% | viability [2, 19] 117% | viability [2, 20] 119% | viability [2, 21] 110% | viability [2, 22] 122% | viability [2, 23] 112% | viability [2, 24] 124% | viability [2, 25] 114% | viability [2, 26] 122% | viability [2, 27] 110% | viability [2, 28] 123% | viability [2, 29] 105% | viability [2, 30] 111% | viability [2, 31] 107% | viability [2, 32] 109%
